Growth data for 8 compounds are collected here from PubChem BioAssay (NCI).

About 83,000 compounds went through this panel and 20% of them were active in at least one assay; those are over-represented in the sample as a whole.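 Plates (96-well) were seeded with cells, treated with compound at one concentration, and incubated for 48 hours before percent growth was determined.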 Values without a mark were called inactive. Calls of active or inactive are those of the source. How the source made its calls: active means growth percent below 10; inactive means the rest.

Holding throughout (test): NCI-60 one-dose screen, 48 h (100 = growth as untreated, 0 = no growth, -100 = all killed)
The test system of one assay is SK-MEL-2 melanoma. The settings on record: 10 µM unless noted.
The test system of the next assay is EKVX NSCLC. Conditions: 10 µM unless noted.
Another assay relates to SN12C renal. Conditions: 10 µM unless noted.
The next assay relates to UO-31 renal. The settings on record: 10 µM unless noted.
The subject of the next assay is TK-10 renal. The settings on record: 10 µM unless noted.
Another assay deals with ACHN renal. The settings on record: 10 µM unless noted.
The subject of another assay is CAKI-1 renal. The settings on record: 10 µM unless noted.
The next assay deals with A498 renal. The settings on record: 10 µM.
For another assay, the system named is HL-60(TB) leukemia. The settings on record: 10 µM unless noted.
The test system of a further assay is CCRF-CEM leukemia. The settings on record: 10 µM unless noted.
For a further assay, the system named is MOLT-4 leukemia. Conditions: 10 µM unless noted.
A further assay relates to RPMI-8226 leukemia. The settings on record: 10 µM unless noted.
The test system of another assay is OVCAR-8 ovarian. Conditions: 10 µM unless noted.
Another assay relates to OVCAR-5 ovarian. The settings on record: 10 µM unless noted.
In a further assay the test system is OVCAR-4 ovarian. Conditions: 10 µM unless noted.
The test system of a further assay is SK-OV-3 ovarian. Conditions: 10 µM unless noted.
For another assay, the system named is IGROV1 ovarian. Conditions: 10 µM unless noted.
The test system of a further assay is OVCAR-3 ovarian. The settings on record: 10 µM unless noted.
In the next assay the test system is HS 578T breast. The settings on record: 10 µM unless noted.
The next assay deals with SR leukemia. Conditions: 10 µM unless noted.

For `CC[CH2][Sn]([Cl])([Cl])[CH2]CC`, the growth was 52.4% in the assay with SK-MEL-2 melanoma; 104% with EKVX NSCLC; 74.5% in the assay on SN12C renal; 76.6% in the assay with UO-31 renal; 56.8% with TK-10 renal; 76.3% in the assay with ACHN renal. Also, the growth was 64.1% in the assay on CAKI-1 renal; 47.4% with A498 renal; 54.9% in the assay on HL-60(TB) leukemia; 10% in the assay on CCRF-CEM leukemia; 58.6% in the assay with MOLT-4 leukemia; 19% in the assay with RPMI-8226 leukemia. In addition, the growth is 89.7% in the assay on OVCAR-8 ovarian; 94.9% with OVCAR-5 ovarian; 95.2% with OVCAR-4 ovarian; 107% with SK-OV-3 ovarian; 84.6% with IGROV1 ovarian; 105% with OVCAR-3 ovarian. For the same compound, the growth with HS 578T breast was 96.8%.

Consider `O=C1C(Cl)=C(N2CCOCC2)C(=O)c2ccccc21`, for which the growth is 119% in the assay on SK-MEL-2 melanoma; 96.9% in the assay with EKVX NSCLC; 105% with SN12C renal; 51.8% in the assay with UO-31 renal; 127% in the assay on TK-10 renal; 78.4% in the assay with ACHN renal. Also, the growth is 6.93% (active) in the assay on CAKI-1 renal; 93.8% in the assay on A498 renal; -36.6% (active) with HL-60(TB) leukemia; -27.6% (active) in the assay with CCRF-CEM leukemia; -37.1% (active) in the assay on SR leukemia; -3.69% (active) with RPMI-8226 leukemia. The growth with OVCAR-8 ovarian was 68.2%; with OVCAR-5 ovarian, 119%; in the assay with OVCAR-4 ovarian, 37.7%; in the assay with SK-OV-3 ovarian, 110%; with IGROV1 ovarian, -47.2% (active); with OVCAR-3 ovarian, -58.3% (active). Besides, in the assay with HS 578T breast, the growth was 116%.

Take `Nc1nnnc2nc[nH]c12`: the growth with SK-MEL-2 melanoma is -16.8% (active); in the assay on EKVX NSCLC it was 8.89% (active); with SN12C renal, 10.9%; with UO-31 renal, 3.57% (active); in the assay with TK-10 renal, 33.3%; in the assay with ACHN renal, 2.18% (active). Besides, the growth with CAKI-1 renal was -11.1% (active); in the assay with A498 renal it was 12.7%; with HL-60(TB) leukemia, -4.59% (active); in the assay on CCRF-CEM leukemia, 0.72% (active); in the assay with MOLT-4 leukemia it was 8.9% (active); in the assay on SR leukemia it was 5.26% (active). Further, the growth was 11.5% with OVCAR-8 ovarian; -3.28% (active) in the assay on OVCAR-5 ovarian; 27.4% in the assay on OVCAR-4 ovarian; -1.85% (active) in the assay on SK-OV-3 ovarian; 27.6% in the assay on OVCAR-3 ovarian; 8.71% (active) in the assay on HS 578T breast.

Turning to `CC(C)=CC1C(C(=O)OCc2cccc(Oc3ccccc3)c2)C1(C)C` (stereo unspecified), the growth in the assay on SK-MEL-2 melanoma is 108%; with EKVX NSCLC, 82.4%; in the assay on SN12C renal, 94.5%; with UO-31 renal, 76.5%; in the assay with TK-10 renal, 96.6%; in the assay on ACHN renal, 91.6%. Further, the growth is 59.6% in the assay on CAKI-1 renal; 69.6% in the assay on A498 renal; 119% in the assay with HL-60(TB) leukemia; 102% in the assay with CCRF-CEM leukemia; 83.3% in the assay on MOLT-4 leukemia; 91.7% in the assay with RPMI-8226 leukemia. Further, the growth in the assay with OVCAR-8 ovarian was 100%; in the assay on OVCAR-5 ovarian, 101%; in the assay on OVCAR-4 ovarian, 97.3%; with SK-OV-3 ovarian, 102%; with IGROV1 ovarian, 93.1%; with OVCAR-3 ovarian, 102%. In the assay on HS 578T breast, the growth is 101%.

Take `C[C@@]12CC[C@@H](O)C[C@@H]1CC[C@H]1[C@H]2CC[C@@]2(C)[C@H](c3ccc(=O)oc3)CC[C@@]12O`: the growth in the assay on SK-MEL-2 melanoma was -29.7% (active); in the assay with EKVX NSCLC, -86.4% (active); in the assay on SN12C renal, -24.9% (active); in the assay on UO-31 renal, -96.2% (active); with TK-10 renal, -81.4% (active); with ACHN renal, -90% (active). Moreover, the growth in the assay on CAKI-1 renal was -83.5% (active); in the assay on A498 renal it was -29.9% (active); in the assay on HL-60(TB) leukemia, -30.6% (active); in the assay on CCRF-CEM leukemia it was -9% (active); in the assay on MOLT-4 leukemia it was -26.7% (active); in the assay on RPMI-8226 leukemia, -14.8% (active). The growth in the assay on OVCAR-8 ovarian is -63.3% (active); with OVCAR-5 ovarian it was -86.2% (active); in the assay on OVCAR-4 ovarian, -76.3% (active); in the assay with SK-OV-3 ovarian, -11.9% (active); with IGROV1 ovarian, -28.7% (active); in the assay with OVCAR-3 ovarian, -84.8% (active). The growth with HS 578T breast was -14% (active).

For `NC(N)=N/N=C\c1c[nH]c2ccc(Br)cc12`, the growth in the assay with SK-MEL-2 melanoma was 99.9%; with EKVX NSCLC, 93.8%; in the assay on SN12C renal, 68.5%; with UO-31 renal it was 86.1%; with TK-10 renal, 116%; with ACHN renal, 95.4%. Moreover, the growth is 101% in the assay with CAKI-1 renal; 89.7% in the assay on A498 renal; 93.5% in the assay with HL-60(TB) leukemia; 78.6% with CCRF-CEM leukemia; 79.2% in the assay with MOLT-4 leukemia; 80.8% in the assay on RPMI-8226 leukemia. Also, the growth was 83.1% in the assay on OVCAR-8 ovarian; 91.8% with OVCAR-5 ovarian; 97.2% in the assay on OVCAR-4 ovarian; 97.4% in the assay with SK-OV-3 ovarian; 101% with IGROV1 ovarian; 81.4% in the assay on OVCAR-3 ovarian. In addition, in the assay with HS 578T breast, the growth is 80.6%.

Take `CCn1nccc1NC(=O)C(=O)c1cn(Cc2ccc(F)cc2)c2cccc(OC)c12`: the growth was 48.2% in the assay with SK-MEL-2 melanoma; 81.6% in the assay with EKVX NSCLC; 86.9% with SN12C renal; 47.5% with UO-31 renal; 120% in the assay with TK-10 renal; 85.3% in the assay with ACHN renal. For the same compound, the growth was 98.6% in the assay on CAKI-1 renal; 94.1% with A498 renal; 56.8% in the assay with HL-60(TB) leukemia; 76.6% in the assay with CCRF-CEM leukemia; 66.4% in the assay with MOLT-4 leukemia; 59.9% in the assay on RPMI-8226 leukemia. In addition, the growth in the assay with OVCAR-8 ovarian is 92.2%; with OVCAR-5 ovarian, 96.8%; in the assay with OVCAR-4 ovarian, 94.8%; in the assay with SK-OV-3 ovarian it was 100%; in the assay on IGROV1 ovarian, 3.65% (active); in the assay on OVCAR-3 ovarian, 94%. Moreover, in the assay on HS 578T breast, the growth was 89%.

`O=C(CN1CCN(C(=O)c2ccco2)CC1)Nc1ccc(Cl)cc1C(=O)c1ccccc1Cl`: the growth in the assay with SK-MEL-2 melanoma was 46.6%; with EKVX NSCLC, 94.3%; in the assay with SN12C renal, 105%; with UO-31 renal it was 35.3%; with TK-10 renal it was 132%; in the assay with ACHN renal, 81.3%. Besides, the growth was 91.7% in the assay on CAKI-1 renal; 83.8% in the assay with A498 renal; 49.4% in the assay on HL-60(TB) leukemia; 163% in the assay on CCRF-CEM leukemia; 54.2% in the assay with MOLT-4 leukemia; 72.7% with SR leukemia. For the same compound, the growth with OVCAR-8 ovarian was 87.1%; in the assay with OVCAR-5 ovarian, 95.9%; with OVCAR-4 ovarian it was 87.5%; in the assay on SK-OV-3 ovarian it was 112%; with IGROV1 ovarian, 57.8%; in the assay on OVCAR-3 ovarian, 115%. In the assay on HS 578T breast, the growth is 78.3%.
